Results filed as inconclusive are left out. Activity calls are given as the source filed them. Unless noted, calls follow the shape of the dose curve; as a rule, active = well fitted curve in the direction sought with a large enough effect in the repeat runs; inconclusive = weak or mixed curves; inactive = no such curve, though single readings can be large; an effect the other way counts as inactive or inconclusive.
Columns and labels:
[1] = qHTS assay to test for compound auto fluorescence at 460 nm (blue) in HEK293 cell free culture (AID 720681)
Outline: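 Test compounds were pinned into cell-free culture medium (DMEM with 10% FBS) and fluorescence was read directly at Ex/Em 405/460 nm. Signals were expressed as fluorescence equivalents of triamterene, with DMSO vehicle as control.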

[2] = qHTS assay to test for compound auto fluorescence at 535 nm (green) in HEK293 cell free culture (AID 720682)
Outline: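 Green-label autofluorescence (485 nm excitation, 535 nm emission) measured on compound added to cell-free culture medium (DMEM, 10% FBS). Output is expressed relative to fluorescein.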

[3] = qHTS assay to test for compound auto fluorescence at 590 nm (red) in HEK293 cell free culture (AID 720683)
Outline: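 Tox21 10K library compounds were pinned into cell-free DMEM with 10% FBS and fluorescence was read at excitation 540 nm. Activity is expressed as Rose Bengal sodium equivalency.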

[4] = qHTS assay to test for compound auto fluorescence at 590 nm (red) in HepG2 cell free culture (AID 720684)
Outline: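 Ex 540 / Em 590 nm read of compound in cell-free MEM (10% FBS). Rose Bengal sodium reference.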

[5] = qHTS assay to test for compound auto fluorescence at 535 nm (green) in HepG2 cell free culture (AID 720686)
[6] = qHTS assay to test for compound auto fluorescence at 460 nm (blue) in HepG2 cells (AID 720687)
Outline: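 Cells (2,000/well in MEM with 10% FBS) attached overnight at 37 C, then were exposed to compound or DMSO for 1 hr at 37 C, 5% CO2. Fluorescence read at Ex/Em 405/460 nm, expressed as triamterene-equivalent signal.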

[7] = biological target: Glucocorticoid receptor (Homo sapiens) (UniProt P04150); experiment: qHTS assay to identify small molecule agonists of the glucocorticoid receptor (GR) signaling pathway (AID 720691; active = well fitted activation curve with a large enough effect in the signal ratio in the repeat runs, not every such curve was filed as active; the % refers to the signal ratio)
Outline: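 Agonist-mode qHTS in HeLa cells stably expressing a glucocorticoid-response-element beta-lactamase reporter. Fluorescence intensity read with FRET substrate (2 h, room temperature) after 18 h compound treatment at 37 C.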

[8] = biological target: Glucocorticoid receptor (Homo sapiens) (UniProt P04150); experiment: qHTS assay to identify small molecule antagonists of the glucocorticoid receptor (GR) signaling pathway (AID 720692; active = well fitted inhibition curve with a large enough effect in the signal ratio in the repeat runs, not every such curve was filed as active; the % refers to the signal ratio)
Outline: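 Inhibition of dexamethasone-driven (5 nM final) beta-lactamase expression was measured in GRE-reporter HeLa cells over 18 h at 37C. Fluorescence was read after 2 h with the B/G FRET substrate at room temperature.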

[9] = qHTS assay to identify small molecule antagonists of the glucocorticoid receptor (GR) signaling pathway - cell viability counter screen (AID 720693); also: nearly all actives have a fitted effect of over 55% in size
[10] = qHTS assay for identifying genotoxic compounds that show differential cytotoxicity against isogenic chicken DT40 cell lines with known DNA damage response pathways - wild type cell line (AID 743012); also: nearly all actives have a fitted effect of over 60% in size
Outline: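 Viability by ATP luminescence (CellTiter-Glo, 30 min RT) after 40 h compound treatment at 37 C/5% CO2, using 300 parental DNA repair-proficient DT40 cells per well.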

[11] = qHTS assay for identifying genotoxic compounds that show differential cytotoxicity against isogenic chicken DT40 cell lines with known DNA damage response pathways - Rev3 mutant cell line (AID 743014); also: nearly all actives have a fitted effect of over 55% in size
[12] = qHTS assay for identifying genotoxic compounds that show differential cytotoxicity against isogenic chicken DT40 cell lines with known DNA damage response pathways - Rad54/Ku70 mutant cell line (AID 743015); also: nearly all actives have a fitted effect of over 60% in size
[13] = qHTS assay to identify small molecule antagonists of the androgen receptor (AR) signaling pathway - cell viability counter screen (AID 743033; also: nearly all actives have a fitted effect of over 45% in size)
[14] = qHTS assay to identify small molecule antagonists of the androgen receptor (AR) signaling pathway using the MDA cell line - cell viability counter screen (AID 743041; also: nearly all actives have a fitted effect of over 45% in size)
Outline: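 In this qHTS counter assay, fluorescence intensity after CellTiter-Fluor addition indicated viability of MDA-kb2 AR-luc cells given compounds and R1881 for 16 h at 37C.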

[15] = qHTS assay to identify small molecule antagonists of the thyroid receptor (TR) signaling pathway - cell viability counter screen (AID 743064); also: nearly all actives have a fitted effect of over 50% in size
Outline: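 GH3.TRE-Luc rat pituitary cells dosed after 4 hr plating, co-stimulated with T3 at 1 nM final, incubated 23.5 h at 37 C. Viability measured in the same wells by CellTiter-Fluor fluorescence after 30 min further at 37 C.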

[16] = qHTS assay to test for compound auto fluorescence at 460 nm (blue) in HepG2 cell free culture (AID 720685)
Outline: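 Cell-free plates of MEM plus 10% FBS received 23 nL compound or DMSO vehicle; blue-channel (405/460 nm) intensity scored against triamterene as reference fluorophore.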

[17] = biological target: Androgen receptor (Homo sapiens) (UniProt P10275); experiment: qHTS assay to identify small molecule antagonists of the androgen receptor (AR) signaling pathway (AID 743035; active = well fitted inhibition curve with a large enough effect in the signal ratio in the repeat runs, not every such curve was filed as active; the % refers to the signal ratio)
Outline: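 Antagonist mode: AR-bla HEK293 cells co-treated with test compounds and agonist R1881 for 16 h at 37C, 5% CO2. Beta-lactamase activity read as FRET fluorescence after 2 h room-temperature substrate loading.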

[18] = biological target: Androgen receptor (Homo sapiens) (UniProt P10275); experiment: qHTS assay to identify small molecule agonists of the androgen receptor (AR) signaling pathway using the MDA cell line (AID 743040; also: nearly all actives have a fitted effect of over 20% in size)
Outline: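 Cell-based luciferase reporter: MDA-kb2, MMTV promoter (AR + GR response elements). 16 h compound exposure at 37C; ONE-Glo, 30 min RT, luminescence.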

[19] = biological target: Androgen receptor (Homo sapiens) (UniProt P10275); experiment: qHTS assay to identify small molecule antagonists of the androgen receptor (AR) signaling pathway using the MDA cell line (AID 743042; also: nearly all actives have a fitted effect of over 55% in size)
Outline: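 MDA-kb2 cells (human breast carcinoma, stably carrying an MMTV-luciferase reporter responsive to AR and GR) were plated at 3,000 cells/well and preincubated 5 hr at 37C, then given compound plus R1881 agonist for 16 h. ONE-Glo luminescence was read.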
% is scaled to controls: 0 for no effect and ±100 for the full control effect.

Sequence of Androgen receptor (Homo sapiens) (P10275 whole entry, looked up): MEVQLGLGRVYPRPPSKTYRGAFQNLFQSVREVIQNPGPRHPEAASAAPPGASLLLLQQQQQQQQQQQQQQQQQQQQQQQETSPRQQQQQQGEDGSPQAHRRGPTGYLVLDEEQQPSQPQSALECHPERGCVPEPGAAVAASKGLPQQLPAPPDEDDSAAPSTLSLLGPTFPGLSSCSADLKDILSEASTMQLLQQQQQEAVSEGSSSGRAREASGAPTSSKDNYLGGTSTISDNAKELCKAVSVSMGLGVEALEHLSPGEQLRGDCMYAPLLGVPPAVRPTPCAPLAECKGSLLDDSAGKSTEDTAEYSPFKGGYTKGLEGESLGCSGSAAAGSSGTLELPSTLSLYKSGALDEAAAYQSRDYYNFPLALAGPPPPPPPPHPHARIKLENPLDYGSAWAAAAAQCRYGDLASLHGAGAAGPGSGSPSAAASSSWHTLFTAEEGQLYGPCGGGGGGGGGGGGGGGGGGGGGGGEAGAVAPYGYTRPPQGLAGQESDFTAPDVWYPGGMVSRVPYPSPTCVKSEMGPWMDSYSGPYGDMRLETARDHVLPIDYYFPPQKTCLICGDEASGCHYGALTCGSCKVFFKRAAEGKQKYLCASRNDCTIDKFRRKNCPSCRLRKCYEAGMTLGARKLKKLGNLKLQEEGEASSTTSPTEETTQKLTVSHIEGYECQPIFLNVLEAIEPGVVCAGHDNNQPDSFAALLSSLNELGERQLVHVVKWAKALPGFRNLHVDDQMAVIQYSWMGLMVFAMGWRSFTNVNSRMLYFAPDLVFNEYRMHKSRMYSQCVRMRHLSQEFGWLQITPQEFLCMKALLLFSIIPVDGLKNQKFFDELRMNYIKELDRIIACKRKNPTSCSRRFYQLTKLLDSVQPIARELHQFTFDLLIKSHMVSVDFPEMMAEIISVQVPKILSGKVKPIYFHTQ
Sequence of Glucocorticoid receptor (Homo sapiens) (P04150 whole entry, looked up): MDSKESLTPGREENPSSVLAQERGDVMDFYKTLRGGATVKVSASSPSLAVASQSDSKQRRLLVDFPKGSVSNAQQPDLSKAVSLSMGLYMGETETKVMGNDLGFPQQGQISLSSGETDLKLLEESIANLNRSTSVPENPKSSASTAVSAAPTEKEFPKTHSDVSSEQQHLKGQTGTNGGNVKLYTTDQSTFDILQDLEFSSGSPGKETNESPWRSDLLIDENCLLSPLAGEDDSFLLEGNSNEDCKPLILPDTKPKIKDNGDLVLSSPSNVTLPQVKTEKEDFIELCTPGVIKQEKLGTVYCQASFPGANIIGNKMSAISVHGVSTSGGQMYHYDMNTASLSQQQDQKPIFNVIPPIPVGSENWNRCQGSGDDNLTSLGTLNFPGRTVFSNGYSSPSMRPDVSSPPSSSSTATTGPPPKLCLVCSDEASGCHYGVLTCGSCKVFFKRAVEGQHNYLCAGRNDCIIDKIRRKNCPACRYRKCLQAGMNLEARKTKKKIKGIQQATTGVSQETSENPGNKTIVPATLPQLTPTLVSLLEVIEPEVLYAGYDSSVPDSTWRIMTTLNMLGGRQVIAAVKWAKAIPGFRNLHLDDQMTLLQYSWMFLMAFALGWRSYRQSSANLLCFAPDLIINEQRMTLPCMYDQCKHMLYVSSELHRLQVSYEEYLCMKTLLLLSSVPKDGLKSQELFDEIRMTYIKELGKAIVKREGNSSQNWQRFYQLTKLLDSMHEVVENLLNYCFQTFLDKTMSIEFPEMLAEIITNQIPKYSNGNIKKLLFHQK

C1CCC2(CCCCO2)OC1
inactive: outcome [1] | outcome [2] | outcome [3] | outcome [4] | outcome [5] | outcome [6] | Potency [7] | Potency [8] | outcome [9] | Potency [10] | Potency [11] | Potency [12] | outcome [13] | Potency [14] | Potency [15]

CC1(C)OC[C@@H](COC(=O)CCc2ccc(OC[C@@H](O)CNCCNC(=O)N3CCOCC3)cc2)O1
inactive: outcome [1] | outcome [2] | outcome [3] | outcome [4] | outcome [16] | outcome [5] | outcome [6] | Potency [8] | outcome [9] | Potency [10] | Potency [11] | Potency [12] | outcome [13] | Potency [17] | Potency [18] | outcome [19] | Potency [15]

CC(=O)c1ccccc1[N+](=O)[O-]
inactive: outcome [1] | outcome [2] | outcome [3] | outcome [4] | outcome [16] | outcome [5] | outcome [6] | outcome [9] | Potency [10] | Potency [11] | Potency [12] | outcome [13] | Potency [14] | Potency [15]

COc1cc(C(=O)NCc2ccc(OCCN(C)C)cc2)cc(OC)c1OC
inactive: fluorescence, % of fluorescent control [1] -0.119% [at 18.6 µM] | activity change [2] -0.0621% [at 18.6 µM] | fluorescence, % of fluorescent control [3] 0.0108% [at 18.6 µM] | fluorescence, % of Rose Bengal [4] -0.58% [at 18.6 µM] | fluorescence, % of fluorescent control [16] -0.0208% [at 18.6 µM] | fluorescence, % of fluorescein control [5] 0.123% [at 18.6 µM] | fluorescence, % of fluorescent control [6] 0.157% [at 18.6 µM] | Potency [7] | outcome [9] | Potency [10] | Potency [12] | Potency [14] | Potency [15]
